# Experimental data reported in the OligoGym collection.
# Molecular target: LIMK2
# Test: pooled miR-30 sensor sort-seq; sequence = guide strand
# Conditions: shRNA
# Note: reference of the scale not given here.
row,Sequence,sensor-assay potency score (higher = more potent)
1,TTGTCCAACTTGATGAGGCAGT,-0.14
2,TTCTGAGATCTCCTCTTCCTGG,-0.852
3,TTTCTTTCGTCCACACACTTGA,0.0479
4,ATCTGCTGTGAATAGCTGCTGG,-0.683
5,ATGAACTTGAGCACATTGGGGT,-0.105
6,TCGAGTAACAGATTCCTCCTGG,1.05

# Molecular target: LIN54
# Test: as above
# Conditions: shRNA
row,Sequence,sensor-assay potency score (higher = more potent)
1,TTGTCTGTCCTGTAACTGCTTT,-0.449
2,TAGTCTTTTAAAATCATTGAAT,-0.779
3,TAAACATACTAGATTGAGGTGC,-0.0512
4,TTAGTAAGTACTACACAGGAAG,-0.992
5,TACAACTATAGAGTCCTTGTAG,0.323
6,TTTCTTTAAAAGATAGTCCTTT,0.288
7,TACAATTTCAAACACAGTGATT,-0.963
8,TTATGTAACATTCTGTCTGCAG,0.565
9,TTTTAAGACATCCTGATCGTTT,-0.141
10,TTTACAAGCAAAACATTCGTAA,-0.274

# Molecular target: LIN7C
# Test: as above
# Conditions: shRNA
row,Sequence,sensor-assay potency score (higher = more potent)
1,TTTTCTTACAATCATTGGCATT,-1.46
2,TAACCTTTCCTTGTGCGGCTTT,0.0216
3,TCTATCAGCAATTCCACCTGGA,1.09
4,TTTTGGTAGCTCAACAACTCGA,-0.544
5,TTTCTTCTAAGACTTTGGGTGT,-0.276
6,TAGCGTTCGCTCTCACTTCAGG,-0.712
7,TTCACTTTGAAGGACTCTTTGC,-0.329
8,TCTACAAATATCTCTCTCCAGC,-1.02
9,TTGCTCTACAAATATCTCTCTC,-0.491
10,TAATATTGAATCCAAGGCCCTC,-0.834

# Molecular target: LINGO4
# Test: as above
# Conditions: shRNA
row,Sequence,sensor-assay potency score (higher = more potent)
1,TTCCACCTGGATGACTTCCAGC,-1.16
2,TTGAGAGCTGGTTGTAGCTGAG,-0.0336
3,TTTGACCCGACCTTTGCCCTTG,-0.241
4,TGTGATGTTTGACCCGACCTTT,-0.94
5,TTGCCAGACAGCCTCAAGGTGA,-1.39
6,ATCTAGGAAGAGAACAATCTGG,-0.599
7,TCTAGGACCCTTACTCTCCCAG,-0.898
8,TTATCTGCCACATCCAGGAGGT,-0.12
9,ATATCCAGTTCTCTAAGCCTTA,-0.907
10,TGAGGTGGTACAGTGCTTGGAA,0.431
11,TAGCTCCTGGAGCCGCACCAGG,-1.44
12,TAGCTGAGGTCCAATTCCTGGA,-0.789
